Assay results taken from PubChem BioAssay AID1508601 (ICCB-Longwood Screening Facility, Harvard Medical School, 2020).
The whole screen tested about 5,700 compounds, of which about 85 (1%) were called active. Rule as the data show it: active = p53-positive nuclei above about 36% (passing the limit was not always enough); inactive = the rest. Many of the other results were omitted from the sample, so actives are more common in it than they were.

What was measured:
[1] = nuclear p53 accumulation, HPV+ cells – imaging, p53-positive nuclei imaging, 24 h, 48 h (AID 1508601); settings: 24/48 h
[2] = target: Cellular tumor antigen p53 (Homo sapiens) (UniProt P04637); assay: as above; settings: 24/48 h, stronger effect = higher value
Cellular tumor antigen p53 (Homo sapiens), sequence (P04637 whole entry, looked up): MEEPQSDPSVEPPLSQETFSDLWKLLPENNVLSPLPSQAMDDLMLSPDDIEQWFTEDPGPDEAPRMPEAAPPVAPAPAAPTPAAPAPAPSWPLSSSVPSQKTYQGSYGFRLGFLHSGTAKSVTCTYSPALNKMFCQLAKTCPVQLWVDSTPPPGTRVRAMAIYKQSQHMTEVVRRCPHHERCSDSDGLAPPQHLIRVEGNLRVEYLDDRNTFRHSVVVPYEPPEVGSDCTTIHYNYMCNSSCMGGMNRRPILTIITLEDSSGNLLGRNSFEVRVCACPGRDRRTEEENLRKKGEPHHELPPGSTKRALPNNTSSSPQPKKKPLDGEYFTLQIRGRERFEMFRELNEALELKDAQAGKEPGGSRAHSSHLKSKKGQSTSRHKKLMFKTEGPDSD

Q: What does the source list for c1cc(NCCc2c[nH]c3ccccc23)cc(Nc2ccncc2)c1?
A: nuclei count, normalised ([1]; measured here: cell number at 24 h, Library stock concentration: 80 uM): 103%; nuclei count, normalised ([1]; measured here: cell number at 24 h, Library stock concentration: 400 uM): 107%; nuclei count, normalised ([1]; measured here: cell number at 24 h, Library stock concentration: 2 mM): 107%; nuclei count, normalised ([1]; measured here: cell number at 24 h, Library stock concentration: 10 mM): 91.3%; nuclei count, normalised ([1]; measured here: cell number at 48 h, Library stock concentration: 80 uM): 101%; nuclei count, normalised ([1]; measured here: cell number at 48 h, Library stock concentration: 400 uM): 107%; nuclei count, normalised ([1]; measured here: cell number at 48 h, Library stock concentration: 2 mM): 108%; nuclei count, normalised ([1]; measured here: cell number at 48 h, Library stock concentration: 10 mM): 77.6%; p53-positive nuclei, normalised ([2]; Library stock concentration: 80 uM): -0.0385% (inactive); p53-positive nuclei, normalised ([2]; Library stock concentration: 400 uM): -0.0904% (inactive); p53-positive nuclei, normalised ([2]; Library stock concentration: 2 mM): -0.152% (inactive); p53-positive nuclei, normalised ([2]; Library stock concentration: 10 mM): -0.0614% (inactive); p53-positive nuclei, normalised ([2]; measured here: p53 positive nuclei at 24 h, Library stock concentration: 80 uM): -0.148%; p53-positive nuclei, normalised ([2]; measured here: p53 positive nuclei at 24 h, Library stock concentration: 400 uM): -0.0802%; p53-positive nuclei, normalised ([2]; measured here: p53 positive nuclei at 24 h, Library stock concentration: 2 mM): 0.142%; p53-positive nuclei, normalised ([2]; measured here: p53 positive nuclei at 24 h, Library stock concentration: 10 mM): -0.0614%

Q: What does the source list for COc1ccc(CN2CCN(c3nccc(-c4c(C)nn(C)c4C)n3)CC2=O)cc1?
A: nuclei count, normalised ([1]; measured here: cell number at 24 h, concentration not given here): 101%; nuclei count, normalised ([1]; measured here: cell number at 48 h, concentration not given here): 105%; p53-positive nuclei, normalised ([2]; concentration not given here): -0.125% (inactive); p53-positive nuclei, normalised ([2]; measured here: p53 positive nuclei at 24 h, concentration not given here): -0.147%
